Results: ChEMBL document CHEMBL2218924, “A broad activity screen in support of a chemogenomic map for kinase signalling research and drug discovery” (Biochem J, 2013)

Assays:
[1] = biological target: T1, Serine/threonine-protein kinase BRSK1 (Homo sapiens) (UniProt Q8TDC3); conditions: at 1 µM
T1 sequence (whole entry): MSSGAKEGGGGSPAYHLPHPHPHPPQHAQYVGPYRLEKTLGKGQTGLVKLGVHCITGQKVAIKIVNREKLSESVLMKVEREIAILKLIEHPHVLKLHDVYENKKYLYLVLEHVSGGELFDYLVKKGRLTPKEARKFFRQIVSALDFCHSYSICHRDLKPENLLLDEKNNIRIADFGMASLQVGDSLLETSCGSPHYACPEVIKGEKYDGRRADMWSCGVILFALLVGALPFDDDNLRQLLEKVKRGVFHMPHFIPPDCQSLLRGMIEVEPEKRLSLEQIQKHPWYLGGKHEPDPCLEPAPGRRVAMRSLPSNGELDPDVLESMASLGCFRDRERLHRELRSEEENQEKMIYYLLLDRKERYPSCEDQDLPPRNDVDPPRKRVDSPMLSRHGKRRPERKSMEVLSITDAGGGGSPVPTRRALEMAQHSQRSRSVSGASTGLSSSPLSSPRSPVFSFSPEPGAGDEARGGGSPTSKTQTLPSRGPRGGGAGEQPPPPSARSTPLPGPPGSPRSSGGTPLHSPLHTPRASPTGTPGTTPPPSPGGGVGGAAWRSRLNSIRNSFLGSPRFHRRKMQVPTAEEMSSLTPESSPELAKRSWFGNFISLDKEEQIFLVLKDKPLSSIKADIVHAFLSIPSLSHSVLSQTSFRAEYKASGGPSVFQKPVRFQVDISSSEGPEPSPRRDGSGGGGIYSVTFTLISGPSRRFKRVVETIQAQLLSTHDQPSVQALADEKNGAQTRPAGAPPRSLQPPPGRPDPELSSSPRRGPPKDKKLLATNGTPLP

[2] = biological target: T1, Serine/threonine-protein kinase BRSK1 (Homo sapiens); conditions: at 10 µM
[3] = biological target: T2, Serine/threonine-protein kinase BRSK2 (Homo sapiens) (UniProt Q8IWQ3); conditions: at 1 µM
T2 sequence (whole entry): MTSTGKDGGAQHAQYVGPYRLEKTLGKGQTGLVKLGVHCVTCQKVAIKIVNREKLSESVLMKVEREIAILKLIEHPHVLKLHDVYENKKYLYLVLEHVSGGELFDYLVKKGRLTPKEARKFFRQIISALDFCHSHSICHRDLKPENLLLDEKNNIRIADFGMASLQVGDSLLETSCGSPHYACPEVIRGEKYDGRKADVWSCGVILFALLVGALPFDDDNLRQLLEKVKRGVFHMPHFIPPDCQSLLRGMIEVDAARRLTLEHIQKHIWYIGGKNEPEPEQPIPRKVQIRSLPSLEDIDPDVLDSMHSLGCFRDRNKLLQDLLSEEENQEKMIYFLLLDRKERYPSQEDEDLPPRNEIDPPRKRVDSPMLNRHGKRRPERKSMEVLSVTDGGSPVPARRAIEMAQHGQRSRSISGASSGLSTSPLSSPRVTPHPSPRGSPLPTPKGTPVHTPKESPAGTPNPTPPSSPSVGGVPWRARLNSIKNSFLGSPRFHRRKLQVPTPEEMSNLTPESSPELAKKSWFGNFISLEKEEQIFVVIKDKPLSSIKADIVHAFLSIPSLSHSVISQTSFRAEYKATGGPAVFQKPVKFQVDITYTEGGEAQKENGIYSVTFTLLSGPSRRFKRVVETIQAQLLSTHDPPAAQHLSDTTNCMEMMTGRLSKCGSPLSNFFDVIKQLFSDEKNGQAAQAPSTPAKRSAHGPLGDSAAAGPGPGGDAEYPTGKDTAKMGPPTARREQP

[4] = biological target: T2, Serine/threonine-protein kinase BRSK2 (Homo sapiens); conditions: at 10 µM
[5] = biological target: T3, Cyclin-dependent kinase 1/cyclin B1 (Homo sapiens) (UniProt P06493+P14635); conditions: at 1 µM
[6] = biological target: T3, Cyclin-dependent kinase 1/cyclin B1 (Homo sapiens); conditions: at 10 µM
[7] = biological target: T4, Cyclin-dependent kinase 2/cyclin A (Homo sapiens) (UniProt P24941+P20248+P78396); conditions: at 1 µM
[8] = biological target: T4, Cyclin-dependent kinase 2/cyclin A (Homo sapiens); conditions: at 10 µM
[9] = biological target: T5, Cyclin-dependent kinase 2/cyclin E (Homo sapiens) (UniProt P24864+P24941+O96020); conditions: at 1 µM
[10] = biological target: T5, Cyclin-dependent kinase 2/cyclin E (Homo sapiens); conditions: at 10 µM

T3 sequence (P06493 whole entry, looked up): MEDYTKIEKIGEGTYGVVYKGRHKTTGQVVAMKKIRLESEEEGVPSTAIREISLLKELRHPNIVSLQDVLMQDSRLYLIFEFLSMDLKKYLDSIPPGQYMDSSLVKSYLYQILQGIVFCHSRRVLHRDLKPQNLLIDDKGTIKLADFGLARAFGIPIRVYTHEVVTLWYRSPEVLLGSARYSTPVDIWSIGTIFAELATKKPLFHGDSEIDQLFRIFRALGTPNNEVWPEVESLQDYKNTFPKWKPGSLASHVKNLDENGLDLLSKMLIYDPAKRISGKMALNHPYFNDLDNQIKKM
T3 sequence (P14635 whole entry, looked up): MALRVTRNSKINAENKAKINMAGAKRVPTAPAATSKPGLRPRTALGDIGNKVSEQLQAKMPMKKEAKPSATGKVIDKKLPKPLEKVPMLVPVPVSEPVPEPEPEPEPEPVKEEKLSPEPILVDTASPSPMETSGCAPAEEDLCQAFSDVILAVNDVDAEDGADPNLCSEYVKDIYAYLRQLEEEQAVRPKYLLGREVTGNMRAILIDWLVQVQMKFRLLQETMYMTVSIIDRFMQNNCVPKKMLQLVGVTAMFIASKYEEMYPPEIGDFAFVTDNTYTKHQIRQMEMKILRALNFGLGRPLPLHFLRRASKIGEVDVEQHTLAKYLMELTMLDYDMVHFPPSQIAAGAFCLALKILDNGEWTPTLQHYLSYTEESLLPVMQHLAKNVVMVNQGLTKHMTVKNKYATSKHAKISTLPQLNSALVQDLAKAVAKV

Compound | residual activity [1] [%] | residual activity [2] [%] | residual activity [3] [%] | residual activity [4] [%] | residual activity [5] [%] | residual activity [6] [%] | residual activity [7] [%] | residual activity [8] [%] | residual activity [9] [%] | residual activity [10] [%]
Oc1n[nH]c2nnc(-c3c(-c4ccccc4)nn4ccccc34)cc12 | 88 | 76 | 112 | 83 | 109 | 105 | 89 | 86 | 89 | 93
O=Nc1c(-c2c(O)[nH]c3ccccc23)[nH]c2ccccc12 | 13 | 12 | 10 | 5 | 35 | 19 | 19 | 5 | 6 | -1
COc1cc2ncnc(N3CCN(C(=O)Nc4ccc(Oc5ccccc5)cc4)CC3)c2cc1OC | 79 | 91 | 113 | 126 | 119 | 109 | 117 | 92 | 98 | 96
O=[N+]([O-])c1ccc(-c2nc(-c3ccc(F)cc3)c(-c3ccncc3)[nH]2)cc1 | 97 | 101 | 118 | 103 | 102 | 103 | 90 | 79 | 105 | 96
CCN(CC)CCCCN1c2ccccc2Oc2ccc(Cl)cc21 | 88 | 105 | 131 | 126 | 119 | 96 | 132 | 102 | 116 | 106
CC(C)n1cnc2c(NCc3ccccc3)nc(NCCCO)nc21 | 105 | 100 | 110 | 99 | 90 | 55 | 58 | 11 | 39 | 8
Cn1cnc2cc3c(Nc4cccc(Br)c4)ncnc3cc21 | 58 | 13 | 91 | 62 | 103 | 94 | 132 | 87 | 110 | 102
O=C1NC(=O)c2cc(Nc3ccc(F)cc3)c(Nc3ccc(F)cc3)cc21 | 48 | 56 | 107 | 92 | 111 | 90 | 129 | 79 | 98 | 69
Oc1ccc(-c2nc(-c3ccc(F)cc3)c(-c3ccncc3)[nH]2)cc1 | 102 | 63 | 124 | 90 | 101 | 92 | 95 | 88 | 108 | 91
O=C1Nc2cc(Br)ccc2/C1=C1/Nc2ccccc2/C1=N\O | 33 | 12 | 4 | 6 | 54 | 12 | 37 | 38 | 3 | 7
COc1cccc(-c2cc(=O)c3ccccc3o2)c1N | 101 | 103 | 123 | 98 | 99 | 99 | 93 | 10 | 96 | 85
Cn1cc(/C=C2\C(=O)Nc3ccc(S(N)(=O)=O)cc32)c2ccccc21 | 23 | 3 | 36 | 19 | 34 | 39 | 68 | 46 | 67 | 52
COc1ccc(S(=O)(=O)N(CCO)c2ccccc2CN(C)C/C=C/c2ccc(Cl)cc2)cc1 | 81 | 63 | 114 | 88 | 117 | 90 | 76 | 64 | 106 | 95
O=C1NC(=O)/C(=C/c2ccc3c(c2)OC(F)(F)O3)S1 | 86 | 71 | 76 | 62 | 101 | 104 | 140 | 96 | 102 | 113
CO[C@H]1C[C@@H]2CC[C@@H](C)[C@@](O)(O2)C(=O)C(=O)N2CCCC[C@H]2C(=O)O[C@H]([C@H](C)C[C@@H]2CC[C@@H](O)[C@H](OC)C2)CC(=O)[C@H](C)/C=C(\C)[C@@H](O)[C@@H](OC)C(=O)[C@H](C)C[C@H](C)/C=C/C=C/C=C/1C | 70 | 68 | 97 | 139 | 120 | 108 | 129 | 113 | 105 | 96
Cc1ccc(S(=O)(=O)/C=C/C#N)cc1 | 83 | 99 | 113 | 77 | 106 | 102 | 124 | 91 | 91 | 105
Nc1cccc(-c2cc3c(Oc4cccc(O)c4)ncnc3[nH]2)c1 | 45 | 8 | 75 | 20 | 81 | 33 | 74 | 27 | 91 | 41
O=c1c2ccccc2[nH]c(=S)n1CCN1CCC(=C(c2ccc(F)cc2)c2ccc(F)cc2)CC1 | 63 | 78 | 96 | 72 | 114 | 104 | 143 | 80 | 99 | 88

Compound | residual activity [1] [%] | residual activity [2] [%] | residual activity [3] [%] | residual activity [4] [%] | residual activity [5] [%] | residual activity [6] [%] | residual activity [7] [%] | residual activity [8] [%] | residual activity [9] [%] | residual activity [10] [%]
O=C1Nc2ccccc2/C1=C1/Nc2ccccc2/C1=N\OCCC(O)CO (stereo not given) | 26 | 39 | 33 | 4 | 25 | 6 | 12 | 11 | 9 | 4
CC(=O)O/N=C1\C(=C2\C(=O)Nc3cc(Br)ccc32)Nc2ccccc21 | 48 | 24 | 52 | 21 | 90 | 34 | 60 | 24 | 42 | 9
O=C1c2ccccc2-[n+]2ccc3c([nH]c4ccccc43)c21 | 75 | 74 | 112 | 89 | 112 | 107 | 84 | 77 | 92 | 97
CN(C)c1ccc(/C=C2\C(=O)Nc3ccccc32)cc1 | 83 | 69 | 90 | 61 | 97 | 112 | 111 | 91 | 111 | 103
CO[C@H]1[C@@H](OC)C[C@H](C)[C@@H](OC)C2=CC(=O)C=C(NC(=O)/C(C)=C/C=C/[C@H](OC)[C@@H](OC(N)=O)/C(C)=C/[C@@H]1C)C2=O | 76 | 75 | 92 | 106 | 111 | 110 | 138 | 83 | 104 | 91
Nc1n[nH]c2nnc(-c3c(-c4ccccc4)nn4ccccc34)cc12 | 92 | 70 | 103 | 96 | 107 | 99 | 92 | 90 | 93 | 96
COc1ccc(CNc2nc(N(CCO)CCO)nc3c2ncn3C(C)C)cc1 | 91 | 92 | 114 | 99 | 81 | 26 | 24 | 3 | 18 | 0
CO[C@@H]1[C@H](N(C)C(=O)c2ccccc2)C[C@H]2O[C@]1(C)n1c3ccccc3c3c4c(c5c6ccccc6n2c5c31)C(=O)NC4 | 3 | 3 | 4 | 3 | 82 | 80 | 80 | 39 | 70 | 60
COc1ccc(C(=O)Nc2sc3c(c2C(N)=O)CCCC3)cc1OC | 93 | 96 | 105 | 103 | 98 | 93 | 134 | 91 | 106 | 97
Cc1ccc(NC2=CC(=O)c3sc(C)nc3C2=O)cc1 | 101 | 105 | 110 | 97 | 101 | 106 | 91 | 91 | 97 | 91
O=C1NC(=O)/C(=C\c2ccc3nccnc3c2)S1 | 59 | 65 | 78 | 77 | 79 | 31 | 132 | 47 | 94 | 98
CC(C)n1cnc2/c(=N/c3cccc(Cl)c3)nc(NCCO)[nH]c21 | 89 | 89 | 118 | 104 | 58 | 13 | 24 | 5 | 25 | 2
O=C(Nc1cccc(Nc2nccc(Nc3cccc(C(F)(F)F)c3)n2)c1)C1CC1 | 26 | 27 | 93 | 40 | 96 | 102 | 127 | 93 | 94 | 97
O=c1cc(-c2cccc3c2Sc2ccccc2S3)oc(N2CCOCC2)c1 | 102 | 96 | 107 | 96 | 101 | 77 | 96 | 78 | 101 | 87
CCOc1cc2ncnc(Nc3cccc(Br)c3)c2cc1OCC | 12 | 15 | 95 | 60 | 93 | 89 | 136 | 89 | 92 | 79
NC(=O)c1ccc2[nH]c(-c3ccc(Oc4ccc(Cl)cc4)cc3)nc2c1 | 83 | 81 | 116 | 88 | 93 | 56 | 82 | 83 | 91 | 87
Cn1nc2c3c(cccc31)C(=O)c1ccccc1-2 | 83 | 68 | 101 | 61 | 101 | 86 | 80 | 84 | 87 | 82
